According to the supplement of paper PMC10849652:
Targets with a hit are over-represented here; the source holds about 7,900 in all. About 0.6% of all pairs of compound and target were hits. A number with no mark means an inactive call.

Key:
Experiment in all cases: log2 fold change, soluble protein after heating vs DMSO (PISA); higher = thermal stabilisation; K562 cells, 10 uM, 30 min; active = over 0.2 and 3.5 SD of the protein, either way, in both replicates (recomputed)
erlotinib = compound: C#Cc1cccc(Nc2ncnc3cc(OCCOC)c(OCCOC)cc23)c1 [erlotinib]
Summary of the method: (§1)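 Soluble protein was quantified by TMTpro 16plex LC-MS/MS after channel sums were equalised. It was obtained as the supernatant after 21,000xg for 90 min from pooled aliquots of K562 cells (2×10^6 cells/mL, 10 μM compound, 30 min) heated for 3 min across 48°C-58°C and extracted in PBS with 0.5% NP-40 at 4°C. Thermal stability values are relative to control samples and come from duplicates. They are given as log2 fold changes.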

[1] = compound: C/C(=N\NC(=O)C1=CC(=CC=C1)S(=O)(=O)N2CCOCC2)/C3=C(C=CC(=C3)Cl)O
Summary of the method: as §1

[2] = compound: C1=CC(=C(C=C1Cl)C2=NC3=NC=CN=C3C(=N2)NC4=CC=NC=C4)F
Summary of the method: as §1

[3] = compound: C1=CC(=CC=C1C2=NC3=C(N2)C=C(C=C3)C(=O)N)OC4=CC=C(C=C4)Cl
Summary of the method: as §1

[4] = compound: C1=CC2=C(C=CC(=C2)/C=C\3/C(=O)NC(=NCC4=CC=CS4)S3)N=C1
Summary of the method: as §1

[5] = compound: C1=CC2=NC=CN=C2C=C1/C=C/3\C(=O)NC(=O)S3
Summary of the method: as §1

[6] = compound: C1=CC=C(C=C1)C2=NC(=C(N2)C3=CC=NC=C3)C4=CC(=C(C=C4)Cl)O
Summary of the method: as §1

[7] = compound: C1=CC=C2C(=C1)C3=NNC4=CC=CC(=C43)C2=O
Summary of the method: as §1

[8] = compound: C1CCN(C1)C(=O)NC2=CC=CC(=C2)NC3=NC=C(C(=N3)NCCC4=CN=CN4)Br
Summary of the method: as §1

[9] = compound: C1CN(CCC1(CC2=CC=C(C=C2)Cl)N)C3=NC=NC4=C3C=CN4
Summary of the method: as §1

Sequence of UniProt P53367 (P53367 whole entry, looked up): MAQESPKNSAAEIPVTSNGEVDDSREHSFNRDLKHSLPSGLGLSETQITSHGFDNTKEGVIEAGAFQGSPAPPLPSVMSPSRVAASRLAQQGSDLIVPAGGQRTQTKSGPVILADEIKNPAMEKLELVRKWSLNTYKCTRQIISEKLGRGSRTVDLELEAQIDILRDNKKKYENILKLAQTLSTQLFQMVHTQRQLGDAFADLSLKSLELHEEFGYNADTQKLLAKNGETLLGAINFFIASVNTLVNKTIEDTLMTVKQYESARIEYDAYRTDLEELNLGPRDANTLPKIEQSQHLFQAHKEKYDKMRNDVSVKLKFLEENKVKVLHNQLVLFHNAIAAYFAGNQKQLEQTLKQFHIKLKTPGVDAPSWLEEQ
Sequence of UniProt P53680 (P53680 whole entry, looked up): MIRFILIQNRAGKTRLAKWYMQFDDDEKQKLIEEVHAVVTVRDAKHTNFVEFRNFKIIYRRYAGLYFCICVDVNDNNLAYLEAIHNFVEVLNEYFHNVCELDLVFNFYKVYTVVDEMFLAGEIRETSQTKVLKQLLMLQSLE
Sequence of UniProt Q99798 (Q99798 whole entry, looked up): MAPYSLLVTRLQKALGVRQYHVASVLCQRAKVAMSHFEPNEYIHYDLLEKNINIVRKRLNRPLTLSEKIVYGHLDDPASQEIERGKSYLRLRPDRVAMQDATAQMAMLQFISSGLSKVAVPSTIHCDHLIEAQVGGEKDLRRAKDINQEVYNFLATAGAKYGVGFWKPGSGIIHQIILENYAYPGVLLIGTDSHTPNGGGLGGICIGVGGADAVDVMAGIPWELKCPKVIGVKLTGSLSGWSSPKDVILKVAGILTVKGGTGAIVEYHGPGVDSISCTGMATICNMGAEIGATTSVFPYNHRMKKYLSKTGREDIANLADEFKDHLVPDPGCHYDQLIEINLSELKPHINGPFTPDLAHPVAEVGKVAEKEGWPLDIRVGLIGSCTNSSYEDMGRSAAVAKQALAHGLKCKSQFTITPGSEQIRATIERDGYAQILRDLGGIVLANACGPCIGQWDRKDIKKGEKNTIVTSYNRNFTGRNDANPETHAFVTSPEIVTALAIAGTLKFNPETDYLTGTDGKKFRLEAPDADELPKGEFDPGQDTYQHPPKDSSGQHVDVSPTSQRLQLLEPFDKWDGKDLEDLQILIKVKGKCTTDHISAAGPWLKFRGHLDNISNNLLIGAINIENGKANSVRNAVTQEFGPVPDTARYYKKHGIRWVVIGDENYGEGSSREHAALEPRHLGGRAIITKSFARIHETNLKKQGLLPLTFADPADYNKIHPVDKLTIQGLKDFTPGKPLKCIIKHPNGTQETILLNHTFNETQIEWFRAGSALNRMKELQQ
Sequence of UniProt Q8NBU5 (Q8NBU5 whole entry, looked up): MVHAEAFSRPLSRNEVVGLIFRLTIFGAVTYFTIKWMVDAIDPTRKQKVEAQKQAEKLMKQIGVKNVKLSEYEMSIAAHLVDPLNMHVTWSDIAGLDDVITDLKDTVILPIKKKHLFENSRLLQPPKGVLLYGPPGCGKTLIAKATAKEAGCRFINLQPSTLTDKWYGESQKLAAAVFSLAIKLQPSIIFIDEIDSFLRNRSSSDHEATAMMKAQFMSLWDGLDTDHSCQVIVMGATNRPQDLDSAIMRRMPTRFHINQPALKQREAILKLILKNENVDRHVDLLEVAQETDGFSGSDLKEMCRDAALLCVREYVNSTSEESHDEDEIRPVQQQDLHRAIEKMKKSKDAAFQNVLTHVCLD
Sequence of UniProt Q9Y6E2 (Q9Y6E2 whole entry, looked up): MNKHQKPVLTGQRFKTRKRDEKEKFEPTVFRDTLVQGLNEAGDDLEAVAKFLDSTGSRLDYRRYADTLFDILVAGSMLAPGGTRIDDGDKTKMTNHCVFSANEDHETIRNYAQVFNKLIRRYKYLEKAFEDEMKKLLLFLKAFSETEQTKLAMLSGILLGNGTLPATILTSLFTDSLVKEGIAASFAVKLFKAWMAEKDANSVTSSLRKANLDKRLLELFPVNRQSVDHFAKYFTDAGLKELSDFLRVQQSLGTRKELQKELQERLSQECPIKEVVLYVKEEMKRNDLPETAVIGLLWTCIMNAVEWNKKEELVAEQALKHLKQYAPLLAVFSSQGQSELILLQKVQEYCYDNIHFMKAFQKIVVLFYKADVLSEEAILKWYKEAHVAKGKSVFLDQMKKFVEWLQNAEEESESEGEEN
Sequence of UniProt Q13733 (Q13733 whole entry, looked up): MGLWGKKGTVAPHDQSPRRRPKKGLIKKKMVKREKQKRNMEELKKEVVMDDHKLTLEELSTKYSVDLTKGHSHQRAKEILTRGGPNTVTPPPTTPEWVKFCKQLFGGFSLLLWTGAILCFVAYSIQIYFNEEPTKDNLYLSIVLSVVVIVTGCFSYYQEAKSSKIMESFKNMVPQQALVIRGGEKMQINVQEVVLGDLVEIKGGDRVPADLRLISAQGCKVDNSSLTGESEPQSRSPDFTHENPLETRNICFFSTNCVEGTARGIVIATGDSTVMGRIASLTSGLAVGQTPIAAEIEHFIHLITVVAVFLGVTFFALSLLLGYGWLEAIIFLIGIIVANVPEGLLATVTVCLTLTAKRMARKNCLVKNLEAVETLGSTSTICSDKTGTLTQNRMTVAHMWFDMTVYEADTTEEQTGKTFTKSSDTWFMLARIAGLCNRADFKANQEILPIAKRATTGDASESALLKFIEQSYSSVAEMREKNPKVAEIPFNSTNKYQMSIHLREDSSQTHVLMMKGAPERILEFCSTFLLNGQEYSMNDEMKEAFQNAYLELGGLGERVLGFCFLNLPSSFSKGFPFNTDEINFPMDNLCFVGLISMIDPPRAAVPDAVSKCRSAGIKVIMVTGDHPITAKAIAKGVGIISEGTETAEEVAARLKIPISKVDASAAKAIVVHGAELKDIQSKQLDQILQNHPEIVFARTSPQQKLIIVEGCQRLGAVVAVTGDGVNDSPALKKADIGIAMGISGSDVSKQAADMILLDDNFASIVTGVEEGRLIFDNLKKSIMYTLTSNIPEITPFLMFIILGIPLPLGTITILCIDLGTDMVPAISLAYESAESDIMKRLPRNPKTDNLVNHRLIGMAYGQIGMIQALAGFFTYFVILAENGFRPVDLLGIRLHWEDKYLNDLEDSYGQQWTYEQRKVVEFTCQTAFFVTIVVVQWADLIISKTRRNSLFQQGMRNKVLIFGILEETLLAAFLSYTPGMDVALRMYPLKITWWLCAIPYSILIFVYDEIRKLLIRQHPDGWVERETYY
Sequence of UniProt Q9BTE6 (Q9BTE6 whole entry, looked up): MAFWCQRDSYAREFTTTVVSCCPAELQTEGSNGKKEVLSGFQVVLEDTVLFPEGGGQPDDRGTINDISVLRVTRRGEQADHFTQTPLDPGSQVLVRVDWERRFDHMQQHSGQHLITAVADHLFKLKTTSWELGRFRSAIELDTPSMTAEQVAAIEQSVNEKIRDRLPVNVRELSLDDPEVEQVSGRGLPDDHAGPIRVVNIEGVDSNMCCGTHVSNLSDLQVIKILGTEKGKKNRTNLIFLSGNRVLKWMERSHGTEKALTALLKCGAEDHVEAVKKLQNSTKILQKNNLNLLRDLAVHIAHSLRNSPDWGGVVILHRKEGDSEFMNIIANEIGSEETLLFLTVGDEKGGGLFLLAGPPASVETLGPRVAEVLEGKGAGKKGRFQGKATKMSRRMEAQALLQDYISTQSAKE
Sequence of UniProt Q9H8Y5 (Q9H8Y5 whole entry, looked up): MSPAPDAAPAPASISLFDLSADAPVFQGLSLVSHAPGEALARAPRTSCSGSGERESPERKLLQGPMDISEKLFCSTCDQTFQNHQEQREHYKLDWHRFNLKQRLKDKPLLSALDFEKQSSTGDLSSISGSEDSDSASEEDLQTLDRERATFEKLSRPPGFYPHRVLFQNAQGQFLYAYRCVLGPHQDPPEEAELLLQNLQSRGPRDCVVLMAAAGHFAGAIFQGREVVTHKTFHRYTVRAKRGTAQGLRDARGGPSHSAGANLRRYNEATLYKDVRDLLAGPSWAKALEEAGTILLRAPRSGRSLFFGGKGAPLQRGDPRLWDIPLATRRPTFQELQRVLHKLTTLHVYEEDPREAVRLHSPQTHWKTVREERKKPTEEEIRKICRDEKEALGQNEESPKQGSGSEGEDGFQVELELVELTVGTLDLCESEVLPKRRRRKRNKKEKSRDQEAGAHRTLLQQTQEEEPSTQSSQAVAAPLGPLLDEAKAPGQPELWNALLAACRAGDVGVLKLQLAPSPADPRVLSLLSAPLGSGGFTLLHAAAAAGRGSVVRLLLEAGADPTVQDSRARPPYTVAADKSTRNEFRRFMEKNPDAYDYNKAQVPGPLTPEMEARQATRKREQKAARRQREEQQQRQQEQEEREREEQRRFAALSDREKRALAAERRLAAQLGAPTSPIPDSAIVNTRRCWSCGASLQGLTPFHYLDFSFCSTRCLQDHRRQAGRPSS
Sequence of UniProt P42330 (P42330 whole entry, looked up): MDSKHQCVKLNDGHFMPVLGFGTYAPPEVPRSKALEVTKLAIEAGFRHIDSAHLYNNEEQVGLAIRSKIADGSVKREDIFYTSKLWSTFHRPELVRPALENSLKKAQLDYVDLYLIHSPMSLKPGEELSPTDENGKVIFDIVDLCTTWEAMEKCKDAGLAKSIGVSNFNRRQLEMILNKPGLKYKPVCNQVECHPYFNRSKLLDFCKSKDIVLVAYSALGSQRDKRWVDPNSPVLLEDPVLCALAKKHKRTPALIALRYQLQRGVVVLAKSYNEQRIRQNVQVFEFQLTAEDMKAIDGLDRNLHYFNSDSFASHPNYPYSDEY
Sequence of UniProt Q7L1Q6 (Q7L1Q6 whole entry, looked up): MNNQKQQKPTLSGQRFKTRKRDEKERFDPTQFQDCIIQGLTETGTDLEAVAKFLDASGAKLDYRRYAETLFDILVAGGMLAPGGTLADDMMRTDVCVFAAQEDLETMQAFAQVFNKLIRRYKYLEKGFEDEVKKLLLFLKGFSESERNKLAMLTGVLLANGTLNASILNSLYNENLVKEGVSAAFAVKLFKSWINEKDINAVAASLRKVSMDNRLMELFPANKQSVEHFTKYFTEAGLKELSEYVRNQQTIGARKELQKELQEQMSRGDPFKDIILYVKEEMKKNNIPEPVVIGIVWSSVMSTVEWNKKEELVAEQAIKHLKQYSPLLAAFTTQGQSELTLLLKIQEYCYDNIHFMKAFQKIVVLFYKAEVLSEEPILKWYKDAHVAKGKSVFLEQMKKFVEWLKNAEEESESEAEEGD

Row | Target | log2 fold change (erlotinib) | log2 fold change [1] | log2 fold change [2] | log2 fold change [3] | log2 fold change [4] | log2 fold change [5] | log2 fold change [6] | log2 fold change [7] | log2 fold change [8] | log2 fold change [9]
1 | ATG9A (UniProt Q7Z3C6) | 0.044 | 0.03 | 0.057 | -0.003 | 0.047 | 0.021 | 0.045 | -0.005 | -0.026 | -0.023
2 | AIF1 (UniProt P55008) | 0.155 | -0.02 | 0.09 | 0.08 | -0.051 | 0.093 | 0.058 | -0.126 |  | 
3 | AP2S1 (UniProt P53680) | -0.1 | 0.148 | -0.056 | -0.018 | 0.052 | 0.013 | -0.011 | -0.27 (active) | -0.354 (active) | -0.003
4 | ALDH1B1 (UniProt P30837) | 0 | 0.073 | 0.066 | 0.081 | 0.062 | -0.009 | 0.044 | 0.065 | -0.028 | 0.043
5 | ARFIP1 (UniProt P53367) | 0.217 | -0.121 | 0.087 | 0.094 | 0.115 | 0.62 | -0.126 | -0.013 | 0 | 0.044
6 | ASH2L (UniProt Q9UBL3) | -0.021 | 0.025 | 0.019 | -0.062 | -0.012 | 0.022 | 0.001 | -0.029 | -0.004 | 0.052
7 | ARL6IP4 (UniProt Q66PJ3) | 0.041 | 0.06 | -0.085 | -0.01 | -0.08 | 0 | -0.12 | 0.117 | 0.003 | 0.039
8 | ABCB6 (UniProt Q9NP58) | 0.017 | 0.045 | 0.029 | 0.037 | -0.003 | 0.069 | 0.087 | -0.056 | -0.057 | 0.023
9 | ATP6V1F isoform 2 (UniProt Q16864) | -0.049 | -0.017 | 0.232 | 0.077 | 0.04 | 0.189 | -0.017 | -0.024 | -0.066 | -0.222
10 | ADD2 (UniProt P35612) | 0.008 | -0.011 | 0.025 | 0.004 | -0.004 | 0.022 | 0.012 | -0.005 | 0.004 | 0.016
11 | BZW2 (UniProt Q9Y6E2) | -0.018 | 0.106 | 0.054 | -0.016 | 0.033 | 0.026 | 0.022 | 0.013 | 0.037 | -0.021
12 | ATAD1 (UniProt Q8NBU5) | 0.037 | 0.036 | 0.295 (active) | 0.021 | 0.054 | -0.022 | 0.059 | 0.123 | 0 | -0.006
13 | BCAP29 isoform 2 (UniProt Q9UHQ4) | -0.02 | 0.002 | 0.077 | 0.062 | -0.026 | 0.086 | -0.034 | 0.038 | 0.062 | -0.022
14 | ATIC (UniProt P31939) | 0.031 | 0.033 | 0.062 | 0.006 | 0.005 | -0.067 | 0.094 | 0.016 | -0.031 | 0.035
15 | ANKZF1 (UniProt Q9H8Y5) | 0.142 | 0.032 | -0.141 | 0 | 0.015 | -0.108 | -0.035 | -0.039 | 0.057 | -0.022
16 | ATP6V1H (UniProt Q9UI12) | -0.055 | 0.015 | 0.034 | 0.035 | -0.008 | 0.045 | -0.131 | 0.024 | -0.051 | -0.097
17 | BZW1 isoform 3 (UniProt Q7L1Q6) | 0.049 | 0.176 | -0.001 | -0.088 | 0.054 | 0.019 | 0.042 | 0.039 | -0.059 | -0.101
18 | AP2A2 isoform 2 (UniProt O94973) | 0.007 | 0.014 | -0.004 | -0.012 | 0.007 | 0.004 | 0.072 | -0.118 | -0.284 (active) | 0.028
19 | AKT1 (UniProt P31749) | 0.095 | 0.034 | 0.101 | -0.067 | 0 | 0.184 | 0.117 | 0.059 | -0.026 | 0.164
20 | ADRM1 (UniProt Q16186) | -0.069 | -0.038 | -0.007 | 0.006 | 0.034 | 0.033 | 0.028 | 0.046 | -0.017 | -0.076
21 | AAMP (UniProt Q13685) | 0.025 | -0.032 | 0.006 | -0.003 | 0.042 | 0.074 | -0.007 | 0.003 | -0.006 | 0.085
22 | ACO2 (UniProt Q99798) | 0.049 | 0.008 | 0.105 | -0.014 | 0.077 | -0.244 (active) | 0.036 | 0.009 | 0.018 | 0.015
23 | ARL1 (UniProt P40616) | 0.049 | 0.063 | 0.072 | -0.091 | 0.027 | -0.028 | 0.13 | 0.084 | -0.076 | 0.055
24 | ACSL1 (UniProt P33121) | -0.015 | 0.067 | 0.017 | 0.03 | 0.005 | 0.018 | 0.057 | 0.016 | -0.021 | 0.002
25 | ATP1A4 (UniProt Q13733) | -0.076 | 0.033 | 0.183 | 0.046 | -0.051 | 0.063 | -0.003 | -0.112 | -0.009 | -0.015
26 | ACADVL isoform 3 (UniProt P49748) | 0.008 | 0.015 | 0.035 | 0.291 (active) | 0.023 | 0.055 | 0.027 | 0.155 | 0.025 | 0.043
27 | ATP12A isoform 2 (UniProt P54707) | 0.01 | -0.002 | 0.025 | 0.014 | 0.007 | 0.026 | 0.025 | -0.049 | -0.051 | 0.05
28 | AKR1C3 (UniProt P42330) | 0.063 | 0.067 | 0.117 | -0.095 | 0.02 | 0.067 | 0.796 (active) | -0.022 | 0.031 | 0.044
29 | APOB (UniProt P04114) | 0.062 | 0.008 | 0.042 | -0.024 | -0.018 | 0.05 | 0.046 | -0.011 | 0.018 | -0.174
30 | AARSD1 isoform 3 (UniProt Q9BTE6) | 0.05 | -0.736 (active) | 0.113 | -0.014 | -0.027 | 0.008 | -0.015 | 0.053 | -0.006 | -0.086
